Among the data in paper PMC11062922 (Nature Chemical Biology, 2023) are potency estimated from few doses values, retold here.

Holding throughout (parameters): species or system human, MV4-11 + K-562 + COLO205 + SK-N-BE2 + OVCAR-8
For one test, the system named is ADRBK1. The following applies: read-out: apparent Kd, n = 1.
The subject of a further test is CDK4. The following applies: read-out: apparent Kd; compound concentrations:100 nM and 1000 nM (sheet 'Samples'); n = 1.
The test system of the next test is CDK6. The conditions noted are these: read-out: apparent Kd, n = 1.
A further test relates to MAP2K2. The following applies: read-out: apparent Kd; compound concentrations:100 nM and 1000 nM (sheet 'Samples'); n = 1.
A further test has as its system MAPK14. The following applies: read-out: apparent Kd, n = 1.
The subject of a further test is MAPKAPK2. The conditions noted are these: read-out: apparent Kd, n = 1.
The subject of a further test is NQO2. The conditions noted are these: read-out: apparent Kd; compound concentrations:100 nM and 1000 nM (sheet 'Samples'); n = 1.
The test system of another test is PRKCZ. The following applies: read-out: apparent Kd; compound concentrations:100 nM and 1000 nM (sheet 'Samples'); n = 1.
A further test concerns TP53RK. The conditions noted are these: read-out: apparent Kd; compound concentrations:100 nM and 1000 nM (sheet 'Samples'); n = 1.
Another test deals with CSNK1D. The following applies: read-out: apparent Kd, compound concentrations: 100 nM and 1000 nM (sheet 'Samples'), n = 1.
For another test, the system named is CSNK1E. The following applies: read-out: apparent Kd, compound concentrations: 100 nM and 1000 nM (sheet 'Samples'), n = 1.
The subject of the next test is PKN3. The conditions noted are these: read-out: apparent Kd, compound concentrations: 100 nM and 1000 nM (sheet 'Samples'), n = 1.
A further test concerns RIPK2. The following applies: read-out: apparent Kd, compound concentrations: 100 nM and 1000 nM (sheet 'Samples'), n = 1.
In another test the test system is TESK2. The following applies: read-out: apparent Kd; compound concentrations: 100 nM and 1000 nM (sheet 'Samples'), CATDS: 8.5548681543300906E-2; n = 1.
For the next test, the system named is TNIK. The following applies: read-out: apparent Kd; compound concentrations: 100 nM and 1000 nM (sheet 'Samples'), CATDS: 8.6694751539446793E-2; n = 1.
A further test concerns ADK. The conditions noted are these: read-out: apparent Kd; compound concentrations: 100 nM and 1000 nM (sheet 'Samples'), CATDS: 3.8521875066841203E-2; n = 1.
The next test concerns COX5A. The following applies: read-out: apparent Kd; compound concentrations: 100 nM and 1000 nM (sheet 'Samples'), CATDS: 3.6331945852285497E-2; n = 1.
A further test concerns CSNK1A1. The conditions noted are these: read-out: apparent Kd; compound concentrations: 100 nM and 1000 nM (sheet 'Samples'), CATDS: 6.6366617124681102E-2; n = 1.
The test system of a further test is CSNK1G1. The following applies: read-out: apparent Kd; compound concentrations: 100 nM and 1000 nM (sheet 'Samples'), CATDS: 3.36950722911461E-2; n = 1.
The subject of the next test is CSNK1G3. The conditions noted are these: read-out: apparent Kd; compound concentrations: 100 nM and 1000 nM (sheet 'Samples'), CATDS: 3.7890071369445298E-2; n = 1.
In another test the test system is T1, DJA1.
T1 construct: gene DNAJA1
The conditions noted are these: read-out: apparent Kd; compound concentrations: 100 nM and 1000 nM (sheet 'Samples'), CATDS: 3.3060215115758199E-2; n = 1.

A further test deals with MAP4K5. The conditions noted are these: read-out: apparent Kd; compound concentrations: 100 nM and 1000 nM (sheet 'Samples'), CATDS: 3.4056635134305298E-2; n = 1.
A further test deals with MAPK10. The conditions noted are these: read-out: apparent Kd; compound concentrations: 100 nM and 1000 nM (sheet 'Samples'), CATDS: 4.2468368704664097E-2; n = 1.
The next test deals with MAPK11. The conditions noted are these: read-out: apparent Kd; compound concentrations: 100 nM and 1000 nM (sheet 'Samples'), CATDS: 0.108415283939704; n = 1.
A further test has as its system MAPK9. The conditions noted are these: read-out: apparent Kd; compound concentrations: 100 nM and 1000 nM (sheet 'Samples'), CATDS: 5.19093996737921E-2; n = 1.
A further test relates to NLK. The following applies: read-out: apparent Kd; compound concentrations: 100 nM and 1000 nM (sheet 'Samples'), CATDS: 5.68204402660955E-2; n = 1.
In a further test the test system is PRKCA. The following applies: read-out: apparent Kd; compound concentrations: 100 nM and 1000 nM (sheet 'Samples'), CATDS: 4.1145920495800903E-2; n = 1.
A further test deals with PRKCB. The conditions noted are these: read-out: apparent Kd; compound concentrations: 100 nM and 1000 nM (sheet 'Samples'), CATDS: 3.4087347473579097E-2; n = 1.
The next test relates to PRKD2. The conditions noted are these: read-out: apparent Kd; compound concentrations: 100 nM and 1000 nM (sheet 'Samples'), CATDS: 3.50594175571005E-2; n = 1.
The test system of the next test is PRKD3. The following applies: read-out: apparent Kd; compound concentrations: 100 nM and 1000 nM (sheet 'Samples'), CATDS: 3.1320583757310602E-2; n = 1.
A further test deals with AKT2. The conditions noted are these: read-out: apparent Kd; compound concentrations:100 nM and 1000 nM (sheet 'Samples'); n = 1.
The next test has as its system MAP2K5. The conditions noted are these: read-out: apparent Kd; compound concentrations:100 nM and 1000 nM (sheet 'Samples'); n = 1.
The next test deals with RIOK2. The conditions noted are these: read-out: apparent Kd; compound concentrations:100 nM and 1000 nM (sheet 'Samples'); n = 1.
The next test has as its system RIPK3. The conditions noted are these: read-out: apparent Kd; compound concentrations:100 nM and 1000 nM (sheet 'Samples'); n = 1.
[1] abbreviates: compound concentrations:100 nM and 1000 nM (sheet 'Samples').

The structures appear in SMILES notation. Where two headings read alike, the source gives them in different places.

For `Cc1ccccc1-c1cc(-c2c[nH]nc2-c2ccccn2)ccn1` [GW680061X], the potency estimated from few doses was 2.14 µM with ADRBK1 (setting [1]); 1.89 µM with CDK4; 1.96 µM with CDK6 (setting [1]); 2.25 µM with MAP2K2; 0.993 µM in the test with MAPK14 (setting [1]); 0.47 µM in the test on MAPKAPK2 (setting [1]). Further, the potency estimated from few doses was 1.21 µM in the test with NQO2, 2.26 µM with PRKCZ and 2.16 µM in the test with TP53RK.

With `CCc1nc(-c2cccc(C)c2)c(-c2ccncc2)s1` [TPKI-106], the potency estimated from few doses was 1.68 µM in the test on ADRBK1 (compound concentrations: 100 nM and 1000 nM (sheet 'Samples'), CATDS: 9.0460214145081597E-2); 1.95 µM in the test on CDK6 (compound concentrations: 100 nM and 1000 nM (sheet 'Samples'), CATDS: 8.6240814727830004E-2); 1.23 µM with CSNK1D (CATDS: 0.10143186295273); 1.34 µM in the test with CSNK1E (CATDS: 9.8095690794025595E-2); 0.691 µM in the test on MAPK14 (compound concentrations: 100 nM and 1000 nM (sheet 'Samples'), CATDS: 0.129413599974984); 0.0575 µM in the test on PKN3 (CATDS: 0.541648596841942). The values for the potency estimated from few doses in the test with RIPK2 (CATDS: 0.18182932832718701), with TESK2 and with TNIK were 0.349 µM, 2 µM and 1.91 µM, respectively.

Turning to `Cl.Cl.Cl.Fc1ccc(-c2ncn(C3CCNCC3)c2-c2ccnc(Nc3ccccc3)n2)cc1.Fc1ccc(-c2ncn(C3CCNCC3)c2-c2ccnc(Nc3ccccc3)n2)cc1` [SB-238039-R], the potency estimated from few doses is 0.704 µM with ADK; 0.873 µM in the test on COX5A; 0.131 µM in the test on CSNK1A1; 0.00661 µM in the test on CSNK1D (CATDS: 0.21669980545697101); 0.0185 µM in the test on CSNK1E (CATDS: 0.13524385654208201); 1.18 µM in the test with CSNK1G1. In addition, the potency estimated from few doses is 0.747 µM with CSNK1G3; 1.29 µM with DJA1; 1.13 µM in the test on MAP4K5; 0.504 µM in the test with MAPK10; 0.0327 µM in the test with MAPK11; 0.00159 µM in the test with MAPK14 (compound concentrations: 100 nM and 1000 nM (sheet 'Samples'), CATDS: 0.505182268244599). For the same molecule, the potency estimated from few doses in the test with MAPK9 is 0.27 µM; in the test on MAPKAPK2 (compound concentrations: 100 nM and 1000 nM (sheet 'Samples'), CATDS: 0.16433458855485) it was 0.0118 µM; with NLK it was 0.206 µM; in the test on PKN3 (CATDS: 3.0507466694278802E-2), 1.9 µM; with PRKCA, 0.56 µM; in the test on PRKCB it was 1.13 µM. Besides, the potency estimated from few doses in the test with PRKD2 is 1 µM; in the test on PRKD3 it was 1.66 µM; in the test with RIPK2 (CATDS: 4.9528140659543501E-2), 0.311 µM.

For the molecule `O=C(O)C(F)(F)F.O=C(O[C@H]1CN[C@H](C#Cc2cc3ncnc(Nc4ccc(Cc5ccccc5)cc4)c3s2)C1)N1CCOCC1` [GSK238583A], the potency estimated from few doses in the test on ADRBK1 (setting [1]) is 1.67 µM; in the test on AKT2 it was 1.77 µM; in the test on MAP2K5, 0.646 µM; in the test with RIOK2 it was 2.42 µM; in the test on RIPK3 it was 2.26 µM.
